Results reported in the supplement of paper PMC6555819.

The sequences below were run on VDR:RXRa (NR concentration 270 nM, RXRa partner concentration 90 nM) (assay: PBM binding z-score (relative to random genomic background probes); higher = stronger binding; sequences stand for … in GC…GCGATTGACAGCGTAGAATGAAGG).
Description: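 Protein-binding microarray (Agilent 4x180K custom design, double-stranded 60-nt probes: 5' GC cap, 34-nt variable region, 24-nt constant primer region; full probe sequence given). Purified or IVT nuclear receptor:RXRα heterodimers (3:1 NR:RXRα, mostly 270:90 nM) or homodimers were incubated for 1 h in PBS with 2% milk and no ligand, then detected with Alexa488 antibodies. Fluorescence from o1-orientation probes (~5 replicates averaged) was converted to z-scores against 500 random hg19 background probes. Variable regions are seed direct-repeat (DR0–DR5) sites, all their single-nucleotide variants and half-site ablations.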

TCTAGCAGGCCAGAGGGTTACTCAAGAGGTACGG was tested. Which PBM binding z-score did it give?
The PBM binding z-score was -0.176.

How did the PBM binding z-score turn out when CCTATTAGTTGACCATAAGGGCAACCGCAGCTCG was run?
Its PBM binding z-score is 0.982.

TCTAGCAGGCCAGAGAGTCACTCAAGAGGTACGG was tested. Which PBM binding z-score did it give?
The PBM binding z-score was -0.279.

AGAATGAGTTTATTAAGATCAGGGAATTGCGGTC was tested. Which PBM binding z-score did it give?
The PBM binding z-score was 2.08.

With CCTATTAGTTGAGCATAAGGGCAACCGAAGCTCG as the sequence, how does the PBM binding z-score read?
The PBM binding z-score was 0.408.

For CGTCCAAGGTCAAGGCCAGTGAAAGAGACTCGAA, which PBM binding z-score is on record?
Its PBM binding z-score is 3.69.

For TGAATGAGGTTAAAGATCAGTGAACGTGGCGTCG, which PBM binding z-score is on record?
The PBM binding z-score was 1.62.

Which PBM binding z-score does the source give for TCTTGTAGATCAAGCAGGTTTAGAAAGCCTGAGT here?
Its PBM binding z-score is 0.444.

For CGAACTAGGTCATCCAGGACAGAGAATACATTGA, which PBM binding z-score is on record?
Its PBM binding z-score is 4.48.

Which PBM binding z-score does the source give for CGTCATAGTTCAAGGTAACGTAACAGAAAGCAGC here?
The PBM binding z-score was 1.3.

ATATGTAGGTTAAGGGTCATTCAGGTTGGTTCGC was tested. Which PBM binding z-score did it give?
Its PBM binding z-score is 5.83.

With TTACCAAGGTGAAGGTCGTTGGTCCCTCTGTAGA as the sequence, how does the PBM binding z-score read?
The PBM binding z-score was 0.994.

How did the PBM binding z-score turn out when ATCTCTAGGTAAAAGTTTAGTGAATCCCGAGGAT was run?
Its PBM binding z-score is 0.124.

Which PBM binding z-score does the source give for TGTCAAAGTTCAAAGGTAGCGTAAGTATCCACAC here?
The PBM binding z-score was 4.76.

With ACAGACAGGTGAGTGAAGTTAACTCAGCTGGACG as the sequence, how does the PBM binding z-score read?
Its PBM binding z-score is -0.576.

For CCTCGGAGGACAACAGGAGGTCAGCGCTGCCAGA, which PBM binding z-score is on record?
The PBM binding z-score was 2.39.

How did the PBM binding z-score turn out when TCTGCTACGTCAGTTGGTCAGCTAACGAGCTGCC was run?
Its PBM binding z-score is -0.996.

With ACTAGCAGGCCAAGTTTGGATCACTCAAACAAAG as the sequence, how does the PBM binding z-score read?
The PBM binding z-score was -0.621.

CCAGACACGTGAAAGGTAACTCAGTCTGGTACGC was tested. Which PBM binding z-score did it give?
The PBM binding z-score was -0.114.

With ATCGAAAGGTCGAGGGTGAGTATACCCACCCGAA as the sequence, how does the PBM binding z-score read?
The PBM binding z-score was 2.68.

TCTAGTTGGTCAAAGGTCACACGCTCGAAATGCG was tested. Which PBM binding z-score did it give?
The PBM binding z-score was 5.38.

With CTCGAAAGTTCGTGCTCAGGTGAGTATACCAAAC as the sequence, how does the PBM binding z-score read?
Its PBM binding z-score is 1.71.

CCTGCTAGGTCAATGGTCAGCGAAAGCAGCTCGC was tested. Which PBM binding z-score did it give?
Its PBM binding z-score is 0.881.

How did the PBM binding z-score turn out when TCGTATAGGTAAAAGGTGAAAGTCGGTGTGGTAA was run?
The PBM binding z-score was 1.58.

For CTACCAAGGTGAACATGGTCGTTGATTACTATTC, which PBM binding z-score is on record?
The PBM binding z-score was 1.18.

How did the PBM binding z-score turn out when CCGACTGGGGGATAAGGTTACCATAAGCCAGCCC was run?
Its PBM binding z-score is 0.902.

For AGAATGAGTTTACCAAAGATCAGGGAAACGCTTG, which PBM binding z-score is on record?
Its PBM binding z-score is 1.05.

Which PBM binding z-score does the source give for TCAGCTAGGTCAACGATGGTCAGCTAATCTGCTA here?
The PBM binding z-score was 1.53.

How did the PBM binding z-score turn out when ATATGTAGGTTAGCTGTGGTCATTCAGACTAGGC was run?
Its PBM binding z-score is 0.859.

How did the PBM binding z-score turn out when GCTATTACTTGAAAGGGCAACCGAATGATTCTCG was run?
Its PBM binding z-score is 0.432.

With CCTTACGGGACACTGACAGGTTATAGCATTTGGA as the sequence, how does the PBM binding z-score read?
The PBM binding z-score was -0.00746.

Which PBM binding z-score does the source give for AGAATTAGGTTATACGTAGATCAGGGAAGAAAGT here?
The PBM binding z-score was 0.22.

For CCGACTGGGCCAAAAAGGTCATTGATGCCGATAA, which PBM binding z-score is on record?
The PBM binding z-score was 4.64.

With ACTATTAGTTGACTTAGGGCAACCGTTACGACGC as the sequence, how does the PBM binding z-score read?
The PBM binding z-score was 0.577.

How did the PBM binding z-score turn out when CGAACAAGGTCAGAACAGGACAGTGAAGGATGAT was run?
The PBM binding z-score was 3.

How did the PBM binding z-score turn out when TCGAGTAGGTTAGGGGCAGTCAGAATGGCGTCGA was run?
Its PBM binding z-score is 0.0468.

CCTAGCAGGCCAATCTGGGTCACACAAGGCTTGA was tested. Which PBM binding z-score did it give?
Its PBM binding z-score is 1.09.

How did the PBM binding z-score turn out when CAAACTAGGTCACGGAAGGTCAAAGTCGAATGAC was run?
Its PBM binding z-score is 6.69.

Which PBM binding z-score does the source give for AGAATGAGGTTACCAAAAATCAGGGAAACGCTTG here?
Its PBM binding z-score is 1.03.

How did the PBM binding z-score turn out when CCTGCTAGGTCAATGGTCGGCTAAAGCAGCTCGC was run?
Its PBM binding z-score is 1.07.
